Columns and labels:
Assay in all cases: DAPPL (digital affinity profiling via proximity ligation, sequencing); 10 mM Tris-HCl pH 7.5, 50 mM NaCl, 1 mM DTT, 4% glycerol, room temperature, 30 min; GST-TFs on glutathione beads, 16-mer random dsDNA library, 0.1% formaldehyde crosslink after washing; high values mean tight binding
Settings in all cases: protein: recombinant; tags: N-terminal GST; dsDNA, one strand shown
[1] = biological target: T1, FLI1 (Homo sapiens, UniProt Q01543 1-452)
T1 sequence: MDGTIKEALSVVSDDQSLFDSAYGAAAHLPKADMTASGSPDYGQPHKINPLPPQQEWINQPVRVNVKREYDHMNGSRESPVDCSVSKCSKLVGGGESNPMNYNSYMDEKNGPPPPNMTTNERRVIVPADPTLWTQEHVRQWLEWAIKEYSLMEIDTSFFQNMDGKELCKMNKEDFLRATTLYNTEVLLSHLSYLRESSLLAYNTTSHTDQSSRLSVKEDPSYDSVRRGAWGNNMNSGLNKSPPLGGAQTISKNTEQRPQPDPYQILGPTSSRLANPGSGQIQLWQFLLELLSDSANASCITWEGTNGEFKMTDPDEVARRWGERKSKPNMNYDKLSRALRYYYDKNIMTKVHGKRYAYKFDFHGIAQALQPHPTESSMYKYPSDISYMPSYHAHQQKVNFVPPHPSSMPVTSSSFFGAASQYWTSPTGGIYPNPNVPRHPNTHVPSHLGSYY
Outline: (§1)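 Binding signal is given per hexamer as its read frequency for a factor divided by its frequency in the tag-only sample. GST-fused human transcription factors were expressed in yeast, captured on glutathione beads, barcoded with DNA and pooled with that sample, then incubated with 200 nmole of a 16-mer random double-stranded DNA library in Tris/NaCl/DTT/glycerol buffer for 30 min at room temperature. The pools were then washed, crosslinked, proximity-ligated, amplified by PCR and sequenced on an Illumina NextSeq500.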

[2] = biological target: T2, ELK1 (Homo sapiens, UniProt P19419 1-428)
T2 sequence: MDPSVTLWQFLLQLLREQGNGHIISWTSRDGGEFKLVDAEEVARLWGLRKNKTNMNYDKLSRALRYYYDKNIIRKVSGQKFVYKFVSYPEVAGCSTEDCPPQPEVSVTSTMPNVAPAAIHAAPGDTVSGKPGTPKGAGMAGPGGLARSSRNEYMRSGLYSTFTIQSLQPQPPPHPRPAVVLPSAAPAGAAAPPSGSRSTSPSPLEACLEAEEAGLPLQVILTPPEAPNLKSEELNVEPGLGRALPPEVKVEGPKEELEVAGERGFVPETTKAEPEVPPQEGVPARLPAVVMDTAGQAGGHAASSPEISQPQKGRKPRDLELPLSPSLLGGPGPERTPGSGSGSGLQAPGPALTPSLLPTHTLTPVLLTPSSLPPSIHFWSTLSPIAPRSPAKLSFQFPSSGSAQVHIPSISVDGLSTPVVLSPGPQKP
Outline: as §1

[3] = biological target: T3, GABPA (Homo sapiens, UniProt Q06546 1-454)
T3 sequence: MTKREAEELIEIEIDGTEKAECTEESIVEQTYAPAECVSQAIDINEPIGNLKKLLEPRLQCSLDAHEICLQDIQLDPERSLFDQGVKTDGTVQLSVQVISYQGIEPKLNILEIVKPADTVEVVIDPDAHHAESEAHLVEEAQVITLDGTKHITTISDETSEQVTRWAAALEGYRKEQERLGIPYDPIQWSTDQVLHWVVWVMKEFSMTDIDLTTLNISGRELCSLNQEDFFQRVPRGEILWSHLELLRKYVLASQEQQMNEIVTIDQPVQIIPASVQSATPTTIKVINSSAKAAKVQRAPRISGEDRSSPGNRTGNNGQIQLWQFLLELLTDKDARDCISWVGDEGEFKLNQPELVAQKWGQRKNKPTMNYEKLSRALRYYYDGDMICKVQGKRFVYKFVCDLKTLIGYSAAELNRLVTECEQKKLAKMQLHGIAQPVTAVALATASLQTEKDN
Outline: as §1

[4] = biological target: T4, ERG (Homo sapiens, UniProt P11308 1-479)
T4 sequence: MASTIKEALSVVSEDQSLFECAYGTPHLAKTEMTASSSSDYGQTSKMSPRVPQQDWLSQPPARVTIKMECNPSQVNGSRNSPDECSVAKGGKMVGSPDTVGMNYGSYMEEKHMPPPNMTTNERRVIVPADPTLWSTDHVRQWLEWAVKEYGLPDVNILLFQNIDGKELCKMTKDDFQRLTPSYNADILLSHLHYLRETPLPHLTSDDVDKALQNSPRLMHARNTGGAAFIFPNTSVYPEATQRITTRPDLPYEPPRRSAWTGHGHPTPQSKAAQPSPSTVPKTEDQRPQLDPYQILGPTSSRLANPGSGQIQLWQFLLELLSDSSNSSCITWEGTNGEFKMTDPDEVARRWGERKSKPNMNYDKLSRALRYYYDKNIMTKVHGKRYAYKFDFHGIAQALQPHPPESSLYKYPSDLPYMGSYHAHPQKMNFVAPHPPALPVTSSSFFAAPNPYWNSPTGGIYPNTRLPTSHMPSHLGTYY
Outline: as §1

[5] = biological target: ELF1 (Homo sapiens, UniProt P32519 1-619)
Chain of ELF1 (P32519 whole entry): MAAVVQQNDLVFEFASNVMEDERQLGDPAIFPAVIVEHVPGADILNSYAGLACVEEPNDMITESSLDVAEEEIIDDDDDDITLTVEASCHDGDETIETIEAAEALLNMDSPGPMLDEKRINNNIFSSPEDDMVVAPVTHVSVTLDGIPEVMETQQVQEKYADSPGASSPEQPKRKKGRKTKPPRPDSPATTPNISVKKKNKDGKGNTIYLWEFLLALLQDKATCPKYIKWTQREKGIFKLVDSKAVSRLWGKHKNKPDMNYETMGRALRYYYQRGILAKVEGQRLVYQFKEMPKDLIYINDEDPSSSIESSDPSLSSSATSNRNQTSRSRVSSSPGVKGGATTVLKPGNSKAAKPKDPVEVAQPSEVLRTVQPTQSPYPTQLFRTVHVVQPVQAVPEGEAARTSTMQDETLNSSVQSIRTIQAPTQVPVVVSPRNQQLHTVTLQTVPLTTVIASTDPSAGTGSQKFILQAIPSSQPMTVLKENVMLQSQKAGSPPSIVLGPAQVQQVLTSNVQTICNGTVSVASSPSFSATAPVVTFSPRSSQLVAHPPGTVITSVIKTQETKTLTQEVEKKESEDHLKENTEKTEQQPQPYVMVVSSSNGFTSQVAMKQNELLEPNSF
Outline: as §1

[6] = biological target: T5, EHF (Homo sapiens, UniProt Q9NZC4 1-300)
T5 sequence: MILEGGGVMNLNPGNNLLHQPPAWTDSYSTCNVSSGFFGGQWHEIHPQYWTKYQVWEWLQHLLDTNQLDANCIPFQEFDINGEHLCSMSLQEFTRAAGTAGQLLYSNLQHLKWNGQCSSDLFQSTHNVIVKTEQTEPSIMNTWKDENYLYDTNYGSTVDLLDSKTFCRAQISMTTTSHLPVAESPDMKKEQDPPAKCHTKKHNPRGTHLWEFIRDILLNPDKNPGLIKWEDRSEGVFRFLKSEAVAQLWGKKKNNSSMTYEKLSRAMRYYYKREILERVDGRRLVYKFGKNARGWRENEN
Outline: as §1

[7] = biological target: SPI1 (Homo sapiens, UniProt P17947 1-270)
Outline: as §1

[8] = biological target: SPIB (Homo sapiens, UniProt Q01892 1-262)
Chain of SPIB (Q01892 whole entry): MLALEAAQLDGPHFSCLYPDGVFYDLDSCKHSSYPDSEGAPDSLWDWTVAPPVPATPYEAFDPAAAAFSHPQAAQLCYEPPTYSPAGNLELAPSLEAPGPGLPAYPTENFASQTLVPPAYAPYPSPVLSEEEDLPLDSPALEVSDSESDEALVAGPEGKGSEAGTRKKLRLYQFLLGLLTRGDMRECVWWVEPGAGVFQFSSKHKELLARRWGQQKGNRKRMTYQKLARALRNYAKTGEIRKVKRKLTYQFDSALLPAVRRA
Outline: as §1

[9] = biological target: T6, ELK3 (Homo sapiens, UniProt P41970 1-407)
T6 sequence: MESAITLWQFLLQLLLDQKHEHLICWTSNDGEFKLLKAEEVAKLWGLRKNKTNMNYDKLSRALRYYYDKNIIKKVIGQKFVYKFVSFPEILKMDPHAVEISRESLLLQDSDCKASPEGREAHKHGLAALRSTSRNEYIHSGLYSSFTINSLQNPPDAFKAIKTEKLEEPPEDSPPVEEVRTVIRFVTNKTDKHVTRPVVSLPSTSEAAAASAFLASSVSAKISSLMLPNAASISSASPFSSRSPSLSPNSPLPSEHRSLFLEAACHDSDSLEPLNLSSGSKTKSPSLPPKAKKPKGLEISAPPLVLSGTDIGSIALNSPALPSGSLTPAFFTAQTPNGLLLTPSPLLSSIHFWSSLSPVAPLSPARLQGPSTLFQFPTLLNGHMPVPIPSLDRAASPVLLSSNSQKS
Outline: as §1

[10] = biological target: T7, FEV (Homo sapiens, UniProt Q99581 1-238)
T7 sequence: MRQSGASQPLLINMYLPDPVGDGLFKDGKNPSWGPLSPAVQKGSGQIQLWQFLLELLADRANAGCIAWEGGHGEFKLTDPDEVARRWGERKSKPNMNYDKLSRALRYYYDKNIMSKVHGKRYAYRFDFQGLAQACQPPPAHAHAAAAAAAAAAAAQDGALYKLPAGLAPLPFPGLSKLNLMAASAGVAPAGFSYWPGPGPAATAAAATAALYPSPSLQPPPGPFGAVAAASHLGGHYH
Outline: as §1

[11] = biological target: ETV5 (Homo sapiens, UniProt P41161 1-510)
Chain of ETV5 (P41161 whole entry): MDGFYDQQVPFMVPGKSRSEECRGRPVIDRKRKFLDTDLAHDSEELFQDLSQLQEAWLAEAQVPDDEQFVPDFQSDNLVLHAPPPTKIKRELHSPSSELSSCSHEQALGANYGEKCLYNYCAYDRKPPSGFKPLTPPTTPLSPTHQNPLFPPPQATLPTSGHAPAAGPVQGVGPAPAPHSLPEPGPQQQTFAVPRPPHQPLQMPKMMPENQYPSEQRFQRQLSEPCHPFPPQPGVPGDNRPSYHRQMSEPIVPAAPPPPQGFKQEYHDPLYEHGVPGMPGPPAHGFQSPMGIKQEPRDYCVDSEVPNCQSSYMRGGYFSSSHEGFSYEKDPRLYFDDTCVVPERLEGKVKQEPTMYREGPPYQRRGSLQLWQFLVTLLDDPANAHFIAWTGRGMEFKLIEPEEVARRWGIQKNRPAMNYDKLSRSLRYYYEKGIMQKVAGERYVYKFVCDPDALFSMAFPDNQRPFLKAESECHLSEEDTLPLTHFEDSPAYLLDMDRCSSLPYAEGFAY
Outline: as §1

[12] = biological target: T8, SPIC (Homo sapiens, UniProt Q8N5J4 1-248)
T8 sequence: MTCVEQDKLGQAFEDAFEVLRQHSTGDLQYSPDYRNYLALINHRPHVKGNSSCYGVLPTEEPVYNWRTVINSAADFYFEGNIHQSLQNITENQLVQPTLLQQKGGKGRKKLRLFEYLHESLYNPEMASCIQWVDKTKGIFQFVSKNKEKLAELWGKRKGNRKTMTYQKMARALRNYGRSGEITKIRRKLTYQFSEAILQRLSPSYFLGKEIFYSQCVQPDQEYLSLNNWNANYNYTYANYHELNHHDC
Outline: as §1

[13] = biological target: ELF4 (Homo sapiens, UniProt Q99607 1-663)
Chain of ELF4 (Q99607 whole entry): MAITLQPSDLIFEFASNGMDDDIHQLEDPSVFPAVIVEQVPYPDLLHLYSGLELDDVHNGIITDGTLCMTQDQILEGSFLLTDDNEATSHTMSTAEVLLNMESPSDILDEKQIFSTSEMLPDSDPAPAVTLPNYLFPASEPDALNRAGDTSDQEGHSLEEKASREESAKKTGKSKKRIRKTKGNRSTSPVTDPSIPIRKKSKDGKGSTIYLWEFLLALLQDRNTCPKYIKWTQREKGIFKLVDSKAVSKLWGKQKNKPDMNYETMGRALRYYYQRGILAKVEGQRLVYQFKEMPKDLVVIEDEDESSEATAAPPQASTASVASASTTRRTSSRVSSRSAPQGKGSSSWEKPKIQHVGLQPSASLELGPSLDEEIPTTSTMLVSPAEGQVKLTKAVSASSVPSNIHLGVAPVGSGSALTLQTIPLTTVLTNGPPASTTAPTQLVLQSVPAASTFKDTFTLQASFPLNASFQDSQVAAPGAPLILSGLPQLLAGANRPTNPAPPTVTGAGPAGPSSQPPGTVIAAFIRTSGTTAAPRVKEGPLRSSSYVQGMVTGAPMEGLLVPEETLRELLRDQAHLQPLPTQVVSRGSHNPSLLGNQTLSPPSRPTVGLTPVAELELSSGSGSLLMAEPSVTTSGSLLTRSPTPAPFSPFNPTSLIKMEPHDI
Outline: as §1

[14] = biological target: T9, ELK4 (Homo sapiens, UniProt P28324-2 1-405)
T9 sequence: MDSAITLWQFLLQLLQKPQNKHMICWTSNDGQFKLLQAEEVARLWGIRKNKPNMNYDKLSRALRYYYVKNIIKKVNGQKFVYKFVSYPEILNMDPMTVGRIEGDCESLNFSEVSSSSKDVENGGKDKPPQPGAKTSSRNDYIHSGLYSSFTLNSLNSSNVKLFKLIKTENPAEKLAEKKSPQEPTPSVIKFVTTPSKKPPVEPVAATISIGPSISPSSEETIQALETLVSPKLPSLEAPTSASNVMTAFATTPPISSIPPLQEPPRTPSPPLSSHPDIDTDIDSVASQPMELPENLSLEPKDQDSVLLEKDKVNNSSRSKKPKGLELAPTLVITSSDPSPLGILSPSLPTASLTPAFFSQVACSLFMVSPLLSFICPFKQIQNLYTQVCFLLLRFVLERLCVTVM
Outline: as §1

[15] = biological target: T10, ETV2 (Homo sapiens, UniProt O00321 1-342)
T10 sequence: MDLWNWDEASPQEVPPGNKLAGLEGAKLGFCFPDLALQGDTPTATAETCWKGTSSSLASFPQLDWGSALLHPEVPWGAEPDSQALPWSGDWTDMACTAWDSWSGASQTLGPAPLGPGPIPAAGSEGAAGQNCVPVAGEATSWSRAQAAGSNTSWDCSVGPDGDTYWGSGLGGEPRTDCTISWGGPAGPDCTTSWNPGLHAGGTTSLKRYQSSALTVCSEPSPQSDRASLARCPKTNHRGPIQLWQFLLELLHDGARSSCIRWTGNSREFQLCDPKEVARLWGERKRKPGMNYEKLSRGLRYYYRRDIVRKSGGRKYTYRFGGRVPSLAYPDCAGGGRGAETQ
Outline: as §1

[16] = biological target: T11, ELF3 (Homo sapiens, UniProt P78545 1-371)
T11 sequence: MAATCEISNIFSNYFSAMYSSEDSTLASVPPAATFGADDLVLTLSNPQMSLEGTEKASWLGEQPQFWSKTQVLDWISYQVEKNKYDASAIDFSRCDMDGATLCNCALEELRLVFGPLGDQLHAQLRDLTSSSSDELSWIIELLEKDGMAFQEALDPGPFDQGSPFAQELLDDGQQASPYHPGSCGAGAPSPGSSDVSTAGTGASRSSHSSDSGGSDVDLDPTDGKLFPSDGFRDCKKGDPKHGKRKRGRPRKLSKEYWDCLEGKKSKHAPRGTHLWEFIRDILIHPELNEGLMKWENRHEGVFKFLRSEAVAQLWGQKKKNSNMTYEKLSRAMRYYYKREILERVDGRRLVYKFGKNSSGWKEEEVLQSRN
Outline: as §1

[17] = biological target: ETV1 (Homo sapiens, UniProt P50549 1-477)
Chain of ETV1 (P50549 whole entry): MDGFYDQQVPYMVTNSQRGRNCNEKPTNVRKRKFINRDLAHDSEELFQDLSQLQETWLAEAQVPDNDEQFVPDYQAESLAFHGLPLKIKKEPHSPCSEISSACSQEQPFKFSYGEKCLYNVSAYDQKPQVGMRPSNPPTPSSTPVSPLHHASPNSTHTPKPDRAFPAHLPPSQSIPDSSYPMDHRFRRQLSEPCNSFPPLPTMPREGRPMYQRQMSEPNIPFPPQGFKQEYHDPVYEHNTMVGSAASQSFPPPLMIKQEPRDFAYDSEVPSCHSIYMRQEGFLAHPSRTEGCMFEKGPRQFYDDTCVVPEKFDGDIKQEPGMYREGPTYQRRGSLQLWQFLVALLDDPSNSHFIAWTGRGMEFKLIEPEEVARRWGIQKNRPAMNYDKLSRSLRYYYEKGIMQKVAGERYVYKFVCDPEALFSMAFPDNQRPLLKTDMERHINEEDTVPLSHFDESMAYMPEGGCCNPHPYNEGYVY
Outline: as §1

| Sequence | binding signal [1] | binding signal [2] | binding signal [3] | binding signal [4] | binding signal [5] | binding signal [6] | binding signal [7] | binding signal [8] | binding signal [9] | binding signal [10] | binding signal [11] | binding signal [12] | binding signal [13] | binding signal [14] | binding signal [15] | binding signal [16] | binding signal [17] |
| --- | --- | --- | --- | --- | --- | --- | --- | --- | --- | --- | --- | --- | --- | --- | --- | --- | --- |
| GTATCA | 1.14 fold enrichment (6-mer frequency, TF over GST control) | 1.07 fold enrichment (6-mer frequency, TF over GST control) | 1.18 fold enrichment (6-mer frequency, TF over GST control) | 1.05 fold enrichment (6-mer frequency, TF over GST control) | 1.05 fold enrichment (6-mer frequency, TF over GST control) | 1.1 fold enrichment (6-mer frequency, TF over GST control) | 1.06 fold enrichment (6-mer frequency, TF over GST control) | 1.02 fold enrichment (6-mer frequency, TF over GST control) | 1.1 fold enrichment (6-mer frequency, TF over GST control) | 1.04 fold enrichment (6-mer frequency, TF over GST control) | 1.01 fold enrichment (6-mer frequency, TF over GST control) | 1.03 fold enrichment (6-mer frequency, TF over GST control) | 1.05 fold enrichment (6-mer frequency, TF over GST control) | 1.12 fold enrichment (6-mer frequency, TF over GST control) | 1.12 fold enrichment (6-mer frequency, TF over GST control) | 1.17 fold enrichment (6-mer frequency, TF over GST control) | 1.05 fold enrichment (6-mer frequency, TF over GST control) |
| ACCCCA | 1.05 fold enrichment (6-mer frequency, TF over GST control) | 1.12 fold enrichment (6-mer frequency, TF over GST control) | 1.15 fold enrichment (6-mer frequency, TF over GST control) | 1.08 fold enrichment (6-mer frequency, TF over GST control) | 1.11 fold enrichment (6-mer frequency, TF over GST control) | 1.11 fold enrichment (6-mer frequency, TF over GST control) | 1.08 fold enrichment (6-mer frequency, TF over GST control) | 1.05 fold enrichment (6-mer frequency, TF over GST control) | 1.02 fold enrichment (6-mer frequency, TF over GST control) | 1.07 fold enrichment (6-mer frequency, TF over GST control) | 1.05 fold enrichment (6-mer frequency, TF over GST control) | 1.15 fold enrichment (6-mer frequency, TF over GST control) | 1.12 fold enrichment (6-mer frequency, TF over GST control) | 1.2 fold enrichment (6-mer frequency, TF over GST control) | 1.04 fold enrichment (6-mer frequency, TF over GST control) | 1.04 fold enrichment (6-mer frequency, TF over GST control) | 1.06 fold enrichment (6-mer frequency, TF over GST control) |
| ACACAA | 1.14 fold enrichment (6-mer frequency, TF over GST control) | 1.17 fold enrichment (6-mer frequency, TF over GST control) | 1.12 fold enrichment (6-mer frequency, TF over GST control) | 1.17 fold enrichment (6-mer frequency, TF over GST control) | 1.23 fold enrichment (6-mer frequency, TF over GST control) | 1.21 fold enrichment (6-mer frequency, TF over GST control) | 1.17 fold enrichment (6-mer frequency, TF over GST control) | 1.21 fold enrichment (6-mer frequency, TF over GST control) | 1.19 fold enrichment (6-mer frequency, TF over GST control) | 1.17 fold enrichment (6-mer frequency, TF over GST control) | 1.19 fold enrichment (6-mer frequency, TF over GST control) | 1.22 fold enrichment (6-mer frequency, TF over GST control) | 1.17 fold enrichment (6-mer frequency, TF over GST control) | 1.05 fold enrichment (6-mer frequency, TF over GST control) | 1.1 fold enrichment (6-mer frequency, TF over GST control) | 1.11 fold enrichment (6-mer frequency, TF over GST control) | 1.14 fold enrichment (6-mer frequency, TF over GST control) |
